# From PubChem BioAssay
# This is a sample that favours compounds with a hit; in the whole collection about 7% have one here.
# ATXN2 expr inh: reduces ATXN2 reporter expression in HEK-293 cells; 360,000 compounds, 0.72% hits; Potency, µM (doses to about 57 µM), inactives show top-dose activity change, negative = inhibition, most hits filed as inhibitors; HEK-293 ATXN2-luciferase reporter, luminescence, 24 h; AID 1745845; also: potency is read from the fitted curve at half-maximal effect; % is scaled to controls: 0 for no effect and ±100 for the full control effect; nearly all actives have a fitted effect of over 55% in size
#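 qHTS (up to 57 uM final) was run with 24 h compound exposure of reporter cells at 37 °C. Each well was multiplexed: SteadyGlo luminescence measured ATXN2-luciferase expression after a fluorogenic Gly-Phe-AFC viability readout (25 uM final).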
# IL-1B inflam inh: inhibitors of inflammasome signaling (IL-1 beta secretion). THP-1 LPS/ATP IL-1B secretion, AlphaLISA, 16 h; active compounds read low. activity change, % at 57.5 µM. 360,000 compounds, 4.7% hits. AID 743279; in the data active = activity change below about -50%; inconclusive = mostly about -30% to -49%; also: % is scaled to controls: 0 for no effect and ±100 for the full control effect
#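 Secreted IL-1B measured by AlphaLISA bead assay after 16 h compound exposure of THP-1 cells; compounds (final up to 57.5 uM) added 1 h before LPS (250 ng/mL) and ATP (1.25 mM) stimulation; lower signal means less secretion.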
# DRD3 antagonist: D3 dopamine receptor (human) antagonism; D3R cells, DiscoveRx beta-arrestin luminescence, antagonist mode; active compounds read low; max response, negative = inhibition, %; 360,000 compounds, 2.5% hits; in the data active = max response below about -50%; inconclusive = no clear call, values can overlap the other calls; also: % is scaled to controls: 0 for no effect and ±100 for the full control effect
# Target sequence (P35462 whole entry, looked up): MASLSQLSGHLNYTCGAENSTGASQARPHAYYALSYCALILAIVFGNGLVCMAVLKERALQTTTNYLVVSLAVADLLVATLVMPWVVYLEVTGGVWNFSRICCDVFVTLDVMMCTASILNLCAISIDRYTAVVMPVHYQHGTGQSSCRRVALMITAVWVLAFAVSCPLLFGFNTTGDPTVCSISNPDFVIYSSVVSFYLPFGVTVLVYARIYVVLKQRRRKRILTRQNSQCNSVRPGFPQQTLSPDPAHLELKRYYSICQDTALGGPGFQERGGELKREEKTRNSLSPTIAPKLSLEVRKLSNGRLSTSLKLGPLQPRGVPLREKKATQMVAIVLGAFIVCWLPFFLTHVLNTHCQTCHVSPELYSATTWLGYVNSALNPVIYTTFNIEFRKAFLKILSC
#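 Cells expressing the human receptor were seeded at 1500 cells/well, incubated overnight at 37 degrees C in 5% CO2, then exposed to library compounds with dopamine controls for 90 minutes at 37 degrees C before luminescent detection.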
# D3 ag: agonists of human D3 dopamine receptor; P35462; 410,000 compounds, 0.58% hits; AID 652048; max activation, %; D3R DiscoveRx beta-arrestin cells, luminescence, 90 min; in the data active = max activation above about 30%; also: 0% is about no effect
#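 Cells at 1500/well, incubated overnight, then treated with pinned compounds (dopamine as control) for 90 min at 37 degrees C. DiscoveRx reagent added for 30 - 60 minutes at room temperature; luminescence read.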
# ATXN viability: cell viability loss in ATXN counter-screen. S2 cells (HEK-293 line with an ATXN2-luciferase reporter) viability, CellTiter-Fluor protease fluorescence, 24 h. Potency, µM (top dose mostly 56.7 µM), actives largely listed as cytotoxic. 400,000 compounds, 0.49% hits. AID 651635; also: potency is read from the fitted curve at half-maximal effect; nearly all actives have a fitted effect of over 40% in size
# a7 integrin act: activates integrin-mediated alleviation for muscular dystrophy | alpha7betagal myoblasts, beta-gal FDG fluorescence, 48 h | Potency, µM (titrated, usually from 38.3 µM), for the others: top-dose activation, actives largely listed as activators | 350,000 compounds, 0.064% hits | AID 624291;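 also: potency is read from the fitted curve at half-maximal effect; 100% = response of the positive control SU9516; nearly all actives have a fitted effect of over 60% in size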
#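 alpha7betagal+/- myoblasts (passage 13, 250/well) treated 48 h at 37C with compounds at 1:260 dilution of DMSO stock. Lysed, then beta-galactosidase activity read as FDG fluorescence (ex 480/em 540) after 30 min, with pre-read for autofluorescence.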
# An asterisk follows results filed as active; i = inactive; ? = inconclusive; / = not tested or not shown; [ ] = remark or other dose. Unless noted, calls follow the shape of the dose curve; as a rule, active = well fitted curve in the direction sought with a large enough effect; inconclusive = small, poorly fitted or top-dose-only effect, or another doubt; inactive = no such curve, though single readings can be large; an effect the other way counts as inactive or inconclusive.
SMILES,ATXN2 expr inh,IL-1B inflam inh,DRD3 antagonist,D3 ag,ATXN viability,a7 integrin act
CCc1ccc(NC(=O)C2CCN(S(=O)(=O)c3ccc4c(c3)CC(C)N4C(C)=O)CC2)cc1 (stereo not given),13µM*,23,37,7,?,-18%
C=C1CCN([C@@H](CC(C)C)C(=O)NCCC(C)C)S(=O)(=O)c2ccccc21,-13%,21,-50*,-24,i,-27%
COc1ccc(C2=NN3C(=O)c4c(ccc(OC)c4OC)C3C2)cc1 (stereo not given),8%,-3,23,-9,i,15%
Cc1ccc(NNC(=O)c2cc(C(C)(C)C)nn2Cc2ccccc2)cc1,-30%,?,-9,-13,i,-17%
CN1CCN(c2ccc(Cl)cc2NC(=O)/C=C/c2ccc(F)cc2)CC1,-9%,-73*,-18,-6,/,-70%
CCN(CC)CCn1c(=N)n(CCOc2ccccc2)c2ccccc21,0%,-71*,7,-4,i,-30%
O=C(Nc1cccc(NC(=O)c2cccs2)c1)c1ccc([N+](=O)[O-])o1,?,-102*,-5,-4,?,-73%
OC(CNCC1CCCO1)Cn1c2ccccc2c2ccccc21 (stereo not given),-13%,-56*,?,-14,i,-23%
CCOC(=O)c1ccc(-c2ccc(/C=C(\C#N)c3nc4ccc(C)cc4[nH]3)o2)cc1,/,/,/,-10,/,/
Cc1ccc2c(NCc3ccco3)nc(NC(C)C)nc2c1,?,-111*,-11,-5,?,/
Cc1ccc(Nc2nc(N3CCOCC3)c3ccccc3n2)cc1,-9%,-104*,8,0,i,13%
O=[N+]([O-])c1ccc(CSc2ccccn2)cc1,18%,-14,9,1,i,-6%
O=C(CNS(=O)(=O)c1ccccc1)NNC(=O)C(Cl)Cl,15%,-12,-10,-8,i,20%
CCOC(=O)/C=C1\SCC(=O)N1CCOc1cccc(Br)c1,-18%,?,23,2,i,-28%
CC(C)n1cnnc1SCC(=O)Nc1ccc(Br)cc1F,1%,-13,-5,9,i,0%
Cc1cc(NC(=O)C(C)C)cc(-c2nc3ncccc3o2)c1O,6%,/,/,1,i,/
C=C(C(=O)c1ccccc1)C(c1ccccc1)C(C)C(=O)c1ccccc1 (stereo not given),-28%,-97*,-20,-4,/,-52%
COc1cccc(C2=CC(=O)C[C@H](c3ccc(Cl)cc3)C2)c1OC,?,?,-5,0,?,-16%
CC(C)NC1CCC(Nc2ccnc3cc(Cl)ccc23)CC1 (stereo not given),?,-93*,-3,-3,i,-71%
c1ccc(OCCN2CCN(C(c3ccccc3)c3ccccc3)CC2)cc1,-33%,-22,-89*,-14,i,-44%
CCCN1CCC(=O)N([C@H](COc2ccccc2)CC(C)C)CC1,4%,-9,-58*,-39,i,-8%
Cc1cc(OCC(=O)Nc2ccccn2)c2c(C)cc(=O)oc2c1,4%,-54*,5,8,i,-32%
C[n+]1ccc(/C=N/Nc2nc(Cl)c(C#N)c(Cl)c2Cl)cc1,-23%,-59*,?,-19,?,-41%
Cc1ccc(C)c(NC(=S)NC(NC(=O)N(C)C)C(Cl)(Cl)Cl)c1 (stereo not given),-3%,10,-25,4,i,5%
COC(=O)c1sc(N)c(C(=O)OC)c1COC(=O)c1c(C)noc1C,-26%,31,-69*,-64,?,-44%
SMILES,ATXN2 expr inh,IL-1B inflam inh,DRD3 antagonist,D3 ag,ATXN viability,a7 integrin act
CCOC(=O)C1(CCOc2ccccc2)CCN(Cc2cccc3c2OCO3)CC1,-28%,-84*,-60*,-41,i,-8%
CCN(CC)C(=O)CSc1nc2ncc(Cl)cc2[nH]1,-2%,-14,2,2,i,9%
CC1(C)CC(=O)C2=C(C1)N=C1c3ccccc3C(=O)C1C2c1ccc(Cl)cc1 (stereo not given),?,-60*,?,-5,?,-72%
CC1(C(=O)NS(=O)(=O)c2ccccc2Cl)CCN1C(=O)Cc1cccs1 (stereo not given),17%,-3,25,1,i,/
COc1ccc(NS(=O)(=O)c2cc(NC(=O)/C=C/c3cc(OC)ccc3OC)ccc2N2CCCCC2)cc1,?,0,-22,-4,i,17%
O=C(CN1CCN(Cc2ccccc2)CC1)N1CCCc2ccccc21,/,20,-51*,-22,i,13%
Cc1ccc(/C=C/C(=O)c2ccc(O)cc2)cc1,62%,-100*,-20,-7,i,0%
O=C(Cc1cccs1)N(Cc1cccs1)C1(C(=O)NC2CCCCC2)CCCCC1,-15%,-52*,3,-6,i,-21%
COc1ccc(C2=C(C)C(N3CCN(c4ccc(OC)cc4)CC3)=NS2(=O)=O)cc1,/,/,/,-8,/,/
O=C(Nc1ccccc1)c1nnn(Cc2ccccc2)c1NC(=O)C(F)(F)F,29%,-8,-23,-2,i,10%
OCC1(Cc2ccccc2C(F)(F)F)CCN(Cc2ccccc2)CC1,-25%,-61*,-4,-19,i,-31%
Cc1ccc(C)c(NC(=S)NC(NC(=O)Cc2cccc3ccccc23)C(Cl)(Cl)Cl)c1 (stereo not given),18µM*,?,-50*,6,16µM*,-58%
CC1(c2ccc(Cl)cc2Cl)NC(=O)N(CC(=O)NCCC2=CCCCC2)C1=O (stereo not given),/,?,-2,9,i,-12%
CCCCOCCCNC(=O)C[C@@H]1C[C@@]2(C(=O)OCC)CCCC=C2N(Cc2cccc3ccccc23)C1=O,?,?,0,0,35µM*,/
O=C(C1COc2ccccc2O1)N1CCN(S(=O)(=O)c2ccccc2)CC1 (stereo not given),-4%,-9,-2,2,i,26%
CN(C)S(=O)(=O)c1ccc(NC(=O)CSc2nnnn2C)cc1,-7%,-11,3,3,i,33%
CCOC(=O)CC(NCc1ccc(OC)c(OCC)c1)c1ccc(C)cc1 (stereo not given),-9%,34,-51*,-14,i,13%
Cc1cc(-c2ccco2)n(CC(=O)NCCCc2ccccc2)n1,-1%,5,13,7,i,-18%
Cc1ccc(S(=O)(=O)N(C)Cc2ccc(C(=O)N/N=C/c3ccc(OC(F)F)cc3)cc2)cc1,?,10,-7,0,11µM*,21%
Cc1ccc(C)c(N=Nc2ccc(O)c3ncccc23)c1,?,154,?,-6,?,3%
OC(COc1ccccc1)CN1CCN(CC(O)COc2ccccc2)CC1 (stereo not given),-10%,9,-30,-22,i,19%
CCCCCc1cc(=O)oc2c(C(CCN3CCCCC3)c3ccc4c(c3)OCO4)c(OC)cc(OC)c12 (stereo not given),32µM*,-18,-20,-63,18µM*,-44%
COc1cccc(C(=O)c2c[nH]c(C(=O)NCc3cccs3)c2)c1,1%,-62*,-7,-8,i,20%
